Laboratory results published in PubChem BioAssay AID602429 (Sanford-Burnham Center for Chemical Genomics, 2012).
Hit rate of the full screen: of about 360,000 compounds, about 1,200 (0.33%) were called active. Rule as the data show it: active = inhibition above about 37%; inactive = the rest. The entries come from a sample that favours actives as a whole.

Molecular target: Small ubiquitin-related modifier 1 (Homo sapiens) (UniProt P63165)
Experiment: modulators of SUMO1 protein-protein interactions, primary screen, biochemical, uHTS (AID 602429)
Conditions: SUMO1 binding to a labelled peptide, TR-FRET, 1 h; at 20 µM; active compounds read high

Small ubiquitin-related modifier 1 (Homo sapiens), sequence (P63165 whole entry, looked up): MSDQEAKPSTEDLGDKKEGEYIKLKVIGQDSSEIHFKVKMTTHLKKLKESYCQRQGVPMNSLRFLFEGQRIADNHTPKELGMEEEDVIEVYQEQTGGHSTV

inhibition, active:
COCCNC(=O)Nc1ccc2nc(-c3ccco3)c(-c3ccco3)nc2c1 64.2%
O=[N+]([O-])c1c(NCCO)cc(Sc2nc3ccccc3s2)c2nonc12 48.4%
O=C(Nc1nnc(CCc2ccccc2)s1)C1CCCO1 (stereo unspecified) 42.9%
Cc1nc(-c2ccccc2)sc1-c1nc(-c2ccccc2)ncc1S(=O)(=O)c1ccccc1 56.4%
COc1ccc(NC(=O)CCC(=O)Nc2nnc(C3CCCCC3)s2)cc1 44%
COc1ccc(C(=O)Nc2cc(C)c(NC(=O)c3ccccc3OC)cn2)cc1 40%
COc1ccc(C(=O)OCC(=O)Nc2ccc3[nH]c(=O)[nH]c3c2)c(OC)c1OC 45.3%
CCOc1ccc(-c2nc(N)ncc2-c2ccccc2OC)c(O)c1 39.4%
COc1ccc(-c2nnc(-c3ccc4ccccc4c3)o2)cc1 51.9%
C=CC1=C(C(=O)O)N2C(=O)[C@@H](NC(=O)/C(=N\OCC(=O)O)c3csc(N)n3)[C@H]2SC1 56.1%
O=[N+]([O-])c1cc(Cl)cc(/C=N/NC(=S)Nc2cc(S(=O)(=O)N3CCOCC3)ccc2Cl)c1O 36.3%
Cc1c(CCC(=O)O)c(=O)oc2c(C)c(OCc3ccccc3Cl)ccc12 56.6%
Cn1ccc(=Nc2ccc(NC(=O)c3ccc(N=c4ccn(C)c5ccc([N+](=O)[O-])cc45)cc3)cc2)cc1 78.6%
CCCc1cc(=S)n2c([nH]c3ccccc32)c1C#N 45.4%
Oc1c(Cl)cc(Cl)c(Cl)c1Cc1c(O)c(Cl)cc(Cl)c1Cl 68.6%
COc1cc(OC)c(OC)cc1/C=N/Nc1ncnc2c1[nH]c1ccc(C)cc12 60.7%
Cc1ccc(C(=O)O)cc1-c1ccc(/C=C2\SC(=O)N(CC(=O)Nc3ccc4c(c3)OCO4)C2=O)o1 106%

inhibition, inactive:
CCOC(=O)C1=C(COC(=O)[C@H](C)NS(=O)(=O)c2ccccc2F)NC(=O)NC1C (stereo partly specified) 2.53%
Cc1cc(OCCCC(=O)Nc2cc(S(=O)(=O)N3CCOCC3)ccc2N2CCOCC2)ccc1Cl -3.23%
COc1ccc(OC)c(NC(=S)N2CCc3ccccc3C2)c1 0.375%
Cc1ccccc1C(=O)Nc1cccc(-c2nnc(SCC(=O)O)n2C)c1 3.31%
CCc1cc2cc(OC)ccc2nc1SCC(=O)Nc1cc(OC)c(OC)cc1C(=O)O 4.88%
COc1ccc(-n2c(SCC(=O)NCc3cccs3)nnc2-c2ccoc2C)cc1 -0.51%
CCCCc1nc(SCC(=O)Nc2nnc(C(C)C)s2)n[nH]1 4.69%
C=C(Br)CN1CCN(CC(=C)Br)CC1 1.02%
COc1ccc(NC(=O)CN(C)C(=O)c2cc(C)oc2C)cc1 -3.07%
COc1ccccc1NC(=O)C1=C(C)Nc2nc3ccccc3n2C1c1cccs1 (stereo unspecified) -1.24%
CCOC(=O)c1c(-c2cccc(N)c2)cn2ccccc12 -5.65%
COCCNC(=O)c1ccc2nc(Cc3ccc(OC)c(OC)c3)oc2c1 0.593%
Cc1cc2cc3n(c2nn1)N=C(Cl)CC3 -9.97%
CCC(CC)c1nnc(NC(=O)C2CCN(C(=O)c3ccco3)CC2)s1 0.246%
O=C1C2C3C=CC(C4CC34)C2C(=O)N1c1nccs1 (stereo unspecified) 0.623%
O=C(CCS(=O)(=O)c1ccc(Br)cc1)NCCc1ccc(Cl)cc1 15.1%
CCOc1cc(-c2conc2N)cc(OCC)c1OCC 1.02%
CC(C)c1nc(SCC(=O)NC(=O)NC(C)(C)C)n[nH]1 1.88%
NC(=S)NN=C1CCCC(C(F)(F)F)C1 (stereo unspecified) -4.43%
CCC(=O)c1ccc(OCC(O)CN2CCN(c3cccc(C(F)(F)F)c3)CC2)cc1 (stereo unspecified) -0.535%
CCN(CC)CCCNC(=O)c1cn(C)c2ccc(S(=O)(=O)N(C)C3CCCCC3)cc2c1=O 5.63%
OCCc1ccc(NCCc2ccco2)cc1 4%
COc1ccc(OCc2nnc3n2N=C(c2ccccc2)C(CC(=O)O)S3)cc1 (stereo unspecified) 10.5%
COc1ccccc1C(CNC(=O)c1cccc(NS(=O)(=O)c2ccc(Br)cc2)c1)N(C)C (stereo unspecified) -3.01%
CN(C(=O)CC1C(=O)NCCN1Cc1ccc(F)cc1Cl)C1CCCCC1 (stereo unspecified) -1.34%
CCC(C)CCN1CCN=C1N(C)C (stereo unspecified) 1.08%
O=C(Nc1ccccc1C(=O)N1CCCCC1)c1ccco1 -3.94%
COc1ccc([N+](=O)[O-])cc1NC(=O)CC1SC(=Nc2cccc(C)c2C)N(/N=C(\C)c2ccc(C)cc2)C1=O (stereo unspecified) -1.72%
CCCCn1c(N)c(N(CCOC)C(=O)c2cccc(S(=O)(=O)N3CCCCC3)c2)c(=O)[nH]c1=O 1.21%
Cc1ccc(CCN2CC(C(=O)O)CC2=O)cc1 (stereo unspecified) 0.0169%
CCC1(C)COC(c2ccc(OC)c(OC)c2)OC1 (stereo unspecified) 0.985%
Cc1ccsc1/C=N/n1c(=S)[nH]nc(C)c1=O -0.0625%
O=C(Cc1ccsc1)N1CCN(S(=O)(=O)c2cc(C(F)(F)F)cc(C(F)(F)F)c2)CC1 32.3%
O=C(NCc1ccccc1)C(c1ccc(F)cc1)N1CCN(C(=O)C2CCCO2)CC1 (stereo unspecified) -1.69%
COC(=O)c1cc2occc2n1Cc1nc(-c2ccccc2C)oc1C 0.0493%
COc1ccc(NC(=O)CSc2nnnn2-c2cccc(OC)c2)cc1 -3.25%
CC(=O)NN=C(C)c1ccc(NC(=O)C2CC2)cc1 -0.643%
O=C(CCN1C(=O)c2ccncc2C1=O)Nc1ccc2c(c1)OCCO2 -14.5%
Cc1nc(-c2ccccc2)sc1-c1nnc(C2CC2)o1 -25.8%
COc1cccc(CC(=O)N2CCCC(CCC(=O)N3CCN(c4ccccn4)CC3)C2)c1 (stereo unspecified) -2.38%
CCN1CCCC1CNC(=O)c1ccc2c(c1)NC(=O)/C(=C\c1ccccc1F)S2 (stereo unspecified) -60.4%
O=C(Nc1cccnc1)c1ccc(Cl)cc1[N+](=O)[O-] -24.2%
CC(=O)c1nn(-c2ccccc2)c(=Nc2ccccc2)cc1C -14.6%
CC(C)C(C(=O)NCc1ccco1)N(CC1CCCO1)C(=O)CNS(=O)(=O)c1ccc(F)cc1 (stereo unspecified) 4.85%
CSCC[C@H](NC(=O)NC1CCCC1)C(=O)O 2.79%
CCC(C)N1C(=O)S/C(=C/c2ccc(Sc3nc4ccccc4[nH]3)o2)C1=O (stereo unspecified) -5.85%
COc1ccc(-c2c(-c3ccc(OC)cc3O)nc(C)nc2C(F)(F)F)cc1 3.81%
COc1ccc2c(C)c(CCC(=O)NC3CC3)c(=O)oc2c1C 1.06%
ONC(=Nc1ccccc1)c1ccccc1Cl 0.653%
O=C1NC[C@H](CCCCN2CCN(CCc3ccccc3)C(=O)C2=O)N(CC2CCCCC2)C1=O 0.562%
CCOC(=O)Cn1nnnc1C 4.96%
COc1ccc2c(CC(=O)Nc3nnc(C4CC4)s3)coc2c1 -1.1%
Clc1ccc(-n2nnnc2-c2cnc(-c3ccccn3)nc2-c2cccs2)cc1 -11.8%
O=C(COc1coc(CN2CCN(c3ccccc3)CC2)cc1=O)Nc1ccccc1F 0.279%
COc1ccc(Cl)cc1NC(=O)COC(=O)c1ccc(Br)o1 3.41%
CCN(CC)S(=O)(=O)N1CCC(C(=O)NC(C)CCc2ccccc2)CC1 (stereo unspecified) -0.482%
COc1cc(NC(=O)C2=CC(c3ccco3)=NS(=O)(=O)N2C)cc(OC)c1OC -26.3%
CC(=O)N1c2ccc(S(=O)(=O)N3CCCC(C(=O)Nc4cccc(F)c4)C3)cc2CC1C (stereo unspecified) 1.06%
CCCS(=O)(=O)N1CCC(C(=O)NCCCN(C)Cc2ccccc2)CC1 3.93%
O=C(CCNC(=O)c1ccc(Br)cc1)Nc1cccc(S(=O)(=O)N2CCCCC2)c1 0.625%
O=c1[nH]c2ccccc2s1 0.972%
O=C(NNC(=O)c1ccc(-c2ccccc2)cc1)Nc1ccccc1 2.2%
C#CC(C)(C)NC(=O)c1cnc(-c2ccccc2)nc1-c1ccccc1 1.04%
O=C(Nc1nnc(SCc2c(Cl)cccc2Cl)s1)C1CCCO1 (stereo unspecified) 4.7%
CCCn1c(N)c(C(=O)CSc2nnc3n2CCCCC3)c(=O)[nH]c1=O 8.44%
Cc1noc(C)c1S(=O)(=O)Nc1ccc(C(=O)O)cc1 2.25%
OC(COc1ccc2c(c1)CCC2)CN1CCN(c2cccc(Cl)c2)CC1 (stereo unspecified) 0.823%
Fc1cc(Br)ccc1NC(=S)Nc1cccnc1 -2.62%
O=C(CNC(=O)[C@@H]1Cc2ccccc2CN1)NC1CCCCC1 3.02%
COc1cc(Nc2nc3ccc(Cl)cc3n3cnnc23)cc(OC)c1OC -1.84%
O=C(Nc1ccccc1C(=O)NCCCn1ccnc1)c1ccc(Cl)cc1Cl -2.3%
Cc1nnc(SCC(=O)Nc2ccc(S(=O)(=O)Nc3ccc(Cl)nn3)cc2)s1 25.2%
CCCCCCCCn1c2c(c(=N)c3c1CCC3)CCCC2 -1.62%
O=C(c1cc(-c2ccco2)nc2ccccc12)N(Cc1nnc(-c2ccc(Cl)cc2)o1)C1CC1 5.63%
